Assay [1] concerns the target Rap guanine nucleotide exchange factor 3 (Homo sapiens) (UniProt O95398). As to the kind of experiment: Confirmatory qHTS for antagonist of cAMP-regulated guanine nucleotide exchange factor 3 (EPAC1) (AID 1645880). Note: nearly all actives have a fitted effect of over 55% in size. Note: potency is the fitted concentration of half-maximal effect. In a few lines:
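Released BODIPY-GDP fluoresces less than Rap1-bound BODIPY-GDP; the signal is followed at 480/540 nm at 5-min intervals over 30 min, after 5 min at room temperature. Reactions contain 100 nM EPAC1, 250 nM RAP1B-BODIPY-GDP and 50 uM GDP; results are normalized to ATA and DMSO.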

For assay [2] the target is unchanged. As to the kind of experiment: Confirmatory qHTS for agonist of cAMP-regulated guanine nucleotide exchange factor 3 (EPAC1) (AID 1645881).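 For activation: EPAC1 catalysed release of BODIPY-GDP from Rap1B seen as fluorescence loss; 100% = effect of cAMP agonist control.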 Note: nearly all actives have a fitted effect of over 75% in size. Note: potency is the fitted concentration of half-maximal effect.
The target in assay [3] is Rap guanine nucleotide exchange factor 4 (Homo sapiens) (UniProt Q8WZA2). In words: Confirmatory qHTS for agonist of cAMP-regulated guanine nucleotide exchange factor 4 (EPAC2) (AID 1645884). For activation: % is set by controls: 0 for no effect and ±100 for the full control effect.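 Note: nucleotide exchange releases bodipy-GDP from Rap1 and this lowers its fluorescence; nearly all actives have a fitted effect of over 65% in size.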 Note: potency is the fitted concentration of half-maximal effect.
Rap guanine nucleotide exchange factor 4 (Homo sapiens), sequence (Q8WZA2 whole entry, looked up): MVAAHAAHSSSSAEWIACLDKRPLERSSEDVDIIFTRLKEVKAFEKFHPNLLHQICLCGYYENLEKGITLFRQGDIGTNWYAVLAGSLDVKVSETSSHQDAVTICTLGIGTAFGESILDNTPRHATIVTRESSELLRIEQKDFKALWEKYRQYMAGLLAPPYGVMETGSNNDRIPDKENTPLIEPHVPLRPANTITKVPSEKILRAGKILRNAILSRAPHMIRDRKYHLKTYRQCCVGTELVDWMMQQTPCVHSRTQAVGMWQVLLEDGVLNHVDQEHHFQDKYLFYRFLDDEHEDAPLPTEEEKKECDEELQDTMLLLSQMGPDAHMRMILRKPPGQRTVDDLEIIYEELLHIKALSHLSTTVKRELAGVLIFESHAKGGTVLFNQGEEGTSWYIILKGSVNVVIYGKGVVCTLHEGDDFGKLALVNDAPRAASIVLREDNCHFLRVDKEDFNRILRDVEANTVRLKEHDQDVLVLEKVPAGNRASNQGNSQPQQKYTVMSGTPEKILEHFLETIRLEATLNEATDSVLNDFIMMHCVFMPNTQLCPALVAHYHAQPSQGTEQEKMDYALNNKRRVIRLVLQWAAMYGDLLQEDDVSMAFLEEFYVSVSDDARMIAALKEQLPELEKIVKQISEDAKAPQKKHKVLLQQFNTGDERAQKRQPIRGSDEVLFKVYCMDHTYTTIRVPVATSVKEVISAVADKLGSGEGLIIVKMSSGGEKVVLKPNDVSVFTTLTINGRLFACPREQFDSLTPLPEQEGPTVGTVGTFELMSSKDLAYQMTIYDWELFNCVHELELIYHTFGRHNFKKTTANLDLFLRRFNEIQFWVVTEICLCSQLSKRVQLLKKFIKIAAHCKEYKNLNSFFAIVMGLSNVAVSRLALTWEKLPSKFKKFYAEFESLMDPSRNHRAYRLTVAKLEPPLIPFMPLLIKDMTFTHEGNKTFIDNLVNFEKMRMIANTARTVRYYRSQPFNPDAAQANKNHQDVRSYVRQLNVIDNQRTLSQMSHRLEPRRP
The target is the same in assay [4]. As to the kind of experiment: Confirmatory qHTS for antagonist of cAMP-regulated guanine nucleotide exchange factor 4 (EPAC2) (AID 1645885). For activity change, negative = inhibition: % is set by controls: 0 for no effect and ±100 for the full control effect. Note: nearly all actives have a fitted effect of over 25% in size. Note: potency is the fitted concentration of half-maximal effect.
Assay [5] deals with Rap guanine nucleotide exchange factor 3 (Homo sapiens) (UniProt O95398). In words: Counterscreen qHTS for antagonist of cAMP-regulated guanine nucleotide exchange factor 3 (EPAC1) (AID 1645888). Note: % of control where 0% means no effect. In a few lines: (§1)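 Measured: fluorescence of BODIPY-GDP bound to Rap1B, which falls as exchange proceeds. Conditions include 50 uM competing GDP, 5 and 30 min reads, and a later cAMP challenge for antagonist detection.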
Rap guanine nucleotide exchange factor 3 (Homo sapiens), sequence (O95398 whole entry, looked up): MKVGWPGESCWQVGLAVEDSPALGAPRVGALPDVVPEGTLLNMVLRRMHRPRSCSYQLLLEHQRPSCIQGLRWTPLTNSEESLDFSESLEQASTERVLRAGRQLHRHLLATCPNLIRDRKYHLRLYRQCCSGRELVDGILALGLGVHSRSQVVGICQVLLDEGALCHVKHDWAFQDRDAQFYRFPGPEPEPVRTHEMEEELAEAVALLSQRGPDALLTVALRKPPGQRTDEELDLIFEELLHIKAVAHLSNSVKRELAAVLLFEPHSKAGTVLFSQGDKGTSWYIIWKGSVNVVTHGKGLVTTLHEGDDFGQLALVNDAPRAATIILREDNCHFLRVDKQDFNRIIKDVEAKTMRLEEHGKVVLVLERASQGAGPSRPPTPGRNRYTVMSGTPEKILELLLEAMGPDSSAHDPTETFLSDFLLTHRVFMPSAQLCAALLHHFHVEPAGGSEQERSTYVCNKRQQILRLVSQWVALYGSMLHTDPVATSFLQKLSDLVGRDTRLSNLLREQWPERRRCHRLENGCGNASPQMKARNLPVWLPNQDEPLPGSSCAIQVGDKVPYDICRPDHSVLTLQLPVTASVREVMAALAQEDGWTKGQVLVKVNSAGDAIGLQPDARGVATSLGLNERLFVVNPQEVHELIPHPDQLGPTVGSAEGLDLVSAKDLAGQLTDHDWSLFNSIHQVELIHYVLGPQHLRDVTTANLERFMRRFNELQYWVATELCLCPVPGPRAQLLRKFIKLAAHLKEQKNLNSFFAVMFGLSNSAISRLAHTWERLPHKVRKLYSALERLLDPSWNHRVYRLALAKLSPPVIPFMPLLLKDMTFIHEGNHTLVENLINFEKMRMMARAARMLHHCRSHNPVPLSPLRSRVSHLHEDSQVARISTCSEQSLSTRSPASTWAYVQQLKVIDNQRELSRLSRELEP

The target is the same in assay [6]. In words: Counterscreen qHTS for agonist of cAMP-regulated guanine nucleotide exchange factor 3 (EPAC1) (AID 1645889). For activation: % of control where 0% means no effect. Note: nearly all actives have a fitted effect of over 40% in size. Note: potency is the fitted concentration of half-maximal effect. In outline: as §1

Records with an inconclusive call do not appear. Unmarked numbers belong to inactive results. Calls of active or inactive are those of the source. Calls come from the whole dose curve; as a rule, active = well fitted curve in the direction sought with a large enough effect; inconclusive = small, poorly fitted or top-dose-only effect, or another doubt; inactive = no such curve, though single readings can be large; an effect the other way counts as inactive or inconclusive.

Consider `O=[N+]([O-])c1ccc(Cc2ccccn2)c([N+](=O)[O-])c1`, for which the Potency result in assay [1], in assay [2], in assay [3], in assay [5] and in assay [6] was “inactive” throughout. In addition, the outcome in assay [4] was “inactive; activator; fitted 0.12 uM [at 12.7 µM]”.

In the case of `Cc1ccc(-c2csc(NC(=O)c3ccc(Br)cc3)c2C(=O)O)cc1`, the Potency in assay [1] is 33.8 µM (active). The Potency entry in assay [2], in assay [3], in assay [4], in assay [5] and in assay [6] was “inactive” in each case.

With `O=C(O)c1cc(S(=O)(=O)Nc2cc(Cl)ccc2Oc2ccccc2)ccc1O`, the Potency in assay [1] is 26.9 µM (active). Further, the Potency result in assay [2], in assay [3], in assay [4], in assay [5] and in assay [6] was “inactive” in each case.

On to `Cc1ccc(NC(=O)CSc2ncn[nH]2)cc1C`, for which the Potency entry in assay [1], in assay [2], in assay [3], in assay [4], in assay [5] and in assay [6] was “inactive” each time.

For `O=S1(=O)CCN2C(Cc3ccc(SC(F)F)cc3)=CSC2=N1`, the Potency result in assay [1], in assay [2], in assay [3], in assay [4], in assay [5] and in assay [6] was “inactive” throughout.

`CCOc1ccc(NC(=O)CN(C)C(=O)c2cc3c(s2)CCC3)cc1OCC`: the Potency in assay [1] was 37.9 µM (active). Further, the Potency result in assay [2], in assay [3], in assay [4], in assay [5] and in assay [6] was “inactive” throughout.

Regarding `CN1C(=O)C2(C(C#N)=C(N)N(c3cc(Cl)cc(Cl)c3)C3=C2C(=O)CC(C)(C)C3)c2ccccc21` (stereo unspecified), the Potency entry in assay [1], in assay [2], in assay [3], in assay [4], in assay [5] and in assay [6] was “inactive” throughout.

With `CCOC(=O)N(C)c1c(CC)nc2c(OCc3ccc(OC(F)F)cc3)cccn12`, the Potency entry in assay [1], in assay [2], in assay [3], in assay [4], in assay [5] and in assay [6] was “inactive” throughout.

Regarding `Nc1nnc(-c2cccc(F)c2)s1`, the Potency entry in assay [1], in assay [2], in assay [3], in assay [4], in assay [5] and in assay [6] was “inactive” throughout.

As to `COc1cccc(/C=C2\SC(=S)N(NS(=O)(=O)c3ccccc3)C2=O)c1OC`, the Potency in assay [1] was 33.8 µM (active); in assay [4], 37.9 µM (active). Moreover, the Potency entry in assay [2], in assay [3], in assay [5] and in assay [6] was “inactive” in each case.

As for `COc1cc(SC)ccc1C(=O)N(Cc1ccccc1)c1ccccc1`, the Potency entry in assay [1], in assay [2], in assay [3], in assay [5] and in assay [6] was “inactive” in each case. Further, the Potency in assay [4] was 23.9 µM (active).

Take `CCCCCN(C(=O)CCC(=O)OCc1ccc(C(C)C)cc1)c1c(N)n(CCCC)c(=O)[nH]c1=O`: the Potency result in assay [1], in assay [2], in assay [3], in assay [4], in assay [5] and in assay [6] was “inactive” each time.

Take `CCN(CC)c1ccc2oc(=O)c(C)nc2c1`: the Potency entry in assay [1] and in assay [5] was “inactive” throughout. The Potency in assay [2] was 100 µM (active); in assay [3] it was 100 µM (active); in assay [4], 75.7 µM (active); in assay [6], 39.8 µM (active).

On to `CN(C(=O)CSc1nc(-c2ccc(C(C)(C)C)cc2)c(C#N)c(=O)[nH]1)C1CCCCC1`, for which, in assay [1], the Potency is 42.6 µM (active). For the same molecule, the Potency entry in assay [2], in assay [3], in assay [4], in assay [5] and in assay [6] was “inactive” in each case.

`Cc1ccc(S(=O)(=O)N2[C@@H](c3ccc(Cl)cc3)C(C(=O)O)=CC[C@H]2c2ccc(C(C)C)cc2)cc1`: the Potency in assay [1] was 42.6 µM (active). The Potency result in assay [2], in assay [3], in assay [4], in assay [5] and in assay [6] was “inactive” throughout.

As for `Cc1nc2c(C(=O)NCCC(C)C)c[nH]n2c(=O)c1Cl`, the Potency result in assay [1], in assay [2], in assay [3], in assay [5] and in assay [6] was “inactive” each time. The Potency in assay [4] was 84.9 µM (active).

For the molecule `CCCn1c(N)c(C(=O)CSc2n[nH]c(-c3ccc(C)cc3)n2)c(=O)[nH]c1=O`, the Potency entry in assay [1], in assay [2], in assay [3], in assay [4], in assay [5] and in assay [6] was “inactive” throughout.

In the case of `CC(C)CNC(=O)c1[nH]c(C(F)(F)F)nc1-c1ccccc1`, the Potency entry in assay [1], in assay [2] and in assay [4] was “inactive” throughout. Further, the activation in assay [3] was 3.83% [at 17.1 µM, percent relative to cAMP agonist control]; in assay [6] it was 30.5% [at 30.8 µM]. Further, the activity change, negative = inhibition in assay [5] was -17.1% [at 30.8 µM].

With `O=C1c2ccccc2C(=O)N1c1nc(-c2cccs2)cs1`, the Potency in assay [1] was 4.78 µM (active); in assay [4] it was 60.1 µM (active). The Potency result in assay [2], in assay [3], in assay [5] and in assay [6] was “inactive” each time.

`O=C(CSc1nc2c([nH]c3ccccc32)c(=O)n1-c1ccccc1F)Nc1cccc(Cl)c1`: the Potency result in assay [1], in assay [2], in assay [3], in assay [4], in assay [5] and in assay [6] was “inactive” in each case.

For `Cc1ccc(CNC(=O)C(=O)NCCC2CCCCN2S(=O)(=O)c2cccs2)cc1` (stereo unspecified), the Potency entry in assay [1], in assay [2] and in assay [4] was “inactive” in each case. The activation in assay [3] was -1.43% [at 17.1 µM, percent relative to cAMP agonist control]; in assay [6], 20.6% [at 30.8 µM]. Further, the activity change, negative = inhibition in assay [5] is -26.3% [at 30.8 µM].

The values are drawn from PubChem BioAssay (NCATS).
